From PubChem BioAssay (EPA / NIEHS) come the findings set out here.

Records with an inconclusive call do not appear. Calls of active or inactive are those of the source. How the source made its calls, unless noted: active means hit-call score of the fitted dose curve at least 0.9, where 1 is the maximum; inactive means score below 0.9.

In assay [1] the target is Paired box protein Pax-6 (Homo sapiens) (UniProt P26367). The experiment in a line: ATG_Pax6_CIS: Attagene CIS-FACTORIAL HepG2 Assay for human Paired Box 6 (PAX6) (AID 2282956). The settings on record: HepG2 CIS-FACTORIAL PAX6 reporter transcription, RNA readout; actives raise or lower the signal. A digest of the protocol: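 HepG2 cells transiently transfected with multiplexed cis-promoter reporter units (endogenous TF activity) were dosed for 24 h. Reporter mRNA was quantified by RT-PCR, 6-FAM labeling, HpaI digestion and capillary electrophoresis; bidirectional fitting versus DMSO baseline.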
Paired box protein Pax-6 (Homo sapiens), sequence (P26367 whole entry, looked up): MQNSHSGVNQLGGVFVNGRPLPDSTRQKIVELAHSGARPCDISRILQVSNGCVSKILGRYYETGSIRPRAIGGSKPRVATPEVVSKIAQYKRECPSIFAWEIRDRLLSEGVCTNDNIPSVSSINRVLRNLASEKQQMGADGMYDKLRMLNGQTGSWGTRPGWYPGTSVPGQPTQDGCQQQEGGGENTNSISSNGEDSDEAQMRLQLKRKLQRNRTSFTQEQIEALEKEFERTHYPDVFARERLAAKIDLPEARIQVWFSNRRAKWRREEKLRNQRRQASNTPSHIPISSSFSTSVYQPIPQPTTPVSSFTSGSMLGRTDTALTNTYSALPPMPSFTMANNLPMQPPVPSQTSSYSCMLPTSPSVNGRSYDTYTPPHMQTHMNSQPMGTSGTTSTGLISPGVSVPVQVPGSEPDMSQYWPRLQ

Assay [2] in a line: ATG_RORE_CIS: Attagene CIS-FACTORIAL HepG2 Assay for human RAR-related Orphan Receptor Element (RORE) (AID 2282959). As to conditions: HepG2 Attagene cis-factorial RORE reporter, mRNA; actives raise or lower the signal. A digest of the protocol:
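Readout: fluorescent reporter mRNA by RT-PCR plus capillary electrophoresis, 24 h after dosing transfected HepG2 cells. Endogenous transcription factor activity on a cis promoter element is measured. Gain or loss of signal fitted against DMSO.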

Assay [3] can be described thus: ATG_Sox_CIS: Attagene CIS-FACTORIAL HepG2 Assay for human SRY-box transcription factor (SOX) (AID 2282960). The settings on record: HepG2 Attagene cis-factorial SOX reporter, mRNA; actives raise or lower the signal. A digest of the protocol: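 Read-out: fluorescent RT-PCR products of SOX1-linked reporter transcripts resolved by capillary electrophoresis, fitted bidirectionally against DMSO. Transiently transfected HepG2 cells, 24 h after chemical exposure, endogenous transcription factor activity.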

Assay [4] deals with Transcription factor Sp1 (Homo sapiens) (UniProt P08047). Description: ATG_Sp1_CIS: Attagene CIS-FACTORIAL HepG2 Assay for human Specificity Protein 1 (Sp1) (AID 2282961). The settings on record: HepG2 Sp1 cis-reporter transcription, actives raise or lower the signal. Summed up: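 Read-out: fluorescence of 6-FAM-labeled, HpaI-digested RT-PCR products separated by capillary electrophoresis. HepG2 cells carried transfected cis-element reporter units and were exposed to chemicals for 24 h; gain or loss of signal fitted relative to DMSO.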
Transcription factor Sp1 (Homo sapiens), sequence (P08047 whole entry, looked up): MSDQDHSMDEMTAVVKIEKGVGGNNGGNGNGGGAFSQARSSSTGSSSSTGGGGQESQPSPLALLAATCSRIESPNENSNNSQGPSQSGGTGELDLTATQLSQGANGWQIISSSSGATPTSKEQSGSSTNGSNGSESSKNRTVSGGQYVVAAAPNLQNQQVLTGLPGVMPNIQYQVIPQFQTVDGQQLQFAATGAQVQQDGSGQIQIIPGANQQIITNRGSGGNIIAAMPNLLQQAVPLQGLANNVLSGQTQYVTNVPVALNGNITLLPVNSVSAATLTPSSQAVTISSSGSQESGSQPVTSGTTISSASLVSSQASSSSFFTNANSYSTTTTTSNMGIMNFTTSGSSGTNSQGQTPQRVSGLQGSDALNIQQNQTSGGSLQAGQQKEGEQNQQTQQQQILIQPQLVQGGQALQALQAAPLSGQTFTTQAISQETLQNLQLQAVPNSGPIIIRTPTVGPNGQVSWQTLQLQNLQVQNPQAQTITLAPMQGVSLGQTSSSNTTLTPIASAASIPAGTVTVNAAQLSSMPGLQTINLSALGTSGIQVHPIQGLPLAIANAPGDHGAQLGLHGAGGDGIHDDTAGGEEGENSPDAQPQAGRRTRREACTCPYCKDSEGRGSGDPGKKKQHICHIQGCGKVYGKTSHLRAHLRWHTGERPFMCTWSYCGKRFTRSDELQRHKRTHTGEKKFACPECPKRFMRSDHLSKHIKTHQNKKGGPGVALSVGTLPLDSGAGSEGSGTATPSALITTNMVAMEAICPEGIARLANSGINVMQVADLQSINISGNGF

Assay [5] can be described thus: ATG_SREBP_CIS: Attagene CIS-FACTORIAL HepG2 Assay for human Sterol Regulatory Element Binding (SREBP) (AID 2282962). The settings on record: HepG2 Attagene cis-factorial SREBP reporter, mRNA; actives raise or lower the signal. A digest of the protocol:
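HepG2 cells transiently transfected with multiplexed cis-element reporter units report endogenous transcription factor activity. After 24 h of chemical exposure, reporter mRNA was quantified by RT-PCR, 6-FAM labelling, HpaI digestion and capillary electrophoresis; bidirectional fits used DMSO as baseline.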

Assay [6] has as its target Signal transducer and activator of transcription 3 (Homo sapiens) (UniProt P40763). Description: ATG_STAT3_CIS: Attagene CIS-FACTORIAL HepG2 Assay for human Signal Transducer and Activator of Transcription 3 (STAT3) (AID 2282963). The settings on record: HepG2, Attagene cis-factorial STAT3 reporter transcription; actives raise or lower the signal. Summed up:
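Values derive from bidirectional fits relative to DMSO of reporter mRNA levels, measured by RT-PCR with capillary electrophoresis, in HepG2 cells carrying transiently transfected cis-regulated reporter units and exposed 24 h.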

The nature of assay [7]: ATG_TA_CIS: Attagene CIS-FACTORIAL HepG2 Assay for human TA Basal Promoter (AID 2282964). The settings on record: HepG2 Attagene CIS-factorial TA basal promoter reporter; actives raise or lower the signal. Summed up:
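Read-out: fluorescent reporter-transcript fragments resolved by capillary electrophoresis after RT-PCR and HpaI digestion. Source: HepG2 cells carrying transiently transfected multi-reporter cis constructs, treated 24 h. Endpoint fitted bidirectionally relative to DMSO.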

A short description of assay [8]: ATG_TCF_b_cat_CIS: Attagene CIS-FACTORIAL HepG2 Assay for human T-Cell-Factor with beta-catenin (TCF/b-cat) (AID 2282965). The settings on record: HepG2 TCF/beta-catenin cis-reporter transcription, actives raise or lower the signal. A digest of the protocol:
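HepG2, transient MRTU transfection, cis-element-driven reporters (endogenous TFs). 24 h compound exposure. Readout: reporter mRNA by RT-PCR + 6-FAM primer extension, HpaI digest, capillary electrophoresis. Gain/loss fit vs DMSO baseline.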

The nature of assay [9]: ATG_TAL_CIS: Attagene CIS-FACTORIAL HepG2 Assay for human TAL Basal Promoter (AID 2282966).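 Further: background control endpoint measuring basal TAL promoter reporter mRNA not a specific factor.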 As to conditions: HepG2 Attagene cis-factorial TAL promoter reporter; actives raise or lower the signal. A digest of the protocol:
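Fluorescence of labelled reporter cDNA fragments, resolved by capillary electrophoresis, gave the readout. Human HepG2 liver cells carried transiently transfected cis-element reporter units and were treated for 24 hours; activity was fitted bidirectionally against DMSO.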

A short description of assay [10]: ATG_VDRE_CIS: Attagene CIS-FACTORIAL HepG2 Assay for human Vitamin D Receptor Element (VDRE) (AID 2282968). As to conditions: HepG2 VDRE cis-reporter transcription, actives raise or lower the signal. A digest of the protocol:
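Cell-based multiplexed reporter format in human liver HepG2 cells, 24 h post-dose. Fluorescence from capillary electrophoresis of reporter cDNA gives the signal, with DMSO as negative control and baseline.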

The target of assay [11] is Nuclear receptor subfamily 1 group I member 3 (Homo sapiens) (UniProt Q14994). Description: ATG_CAR_TRANS: Attagene TRANS-FACTORIAL HepG2 Assay for human Constitutive Androstane Receptor (CAR) (AID 2282969; active means hit-call score of the fitted dose curve at least 0.9, where 1 is the maximum;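 further: activators raise reporter mRNA above DMSO so AC50 marks induction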). As to conditions: HepG2 Attagene TRANS-FACTORIAL CAR reporter. A digest of the protocol:
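HepG2 cells transiently transfected with GAL4-UAS reporter units; TRANS format reads activity of exogenous chimeric NR-Gal4 protein. After 24 h dosing, reporter mRNA quantified by RT-PCR, 6-FAM labelling and capillary electrophoresis; gain of signal fitted against DMSO.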

In assay [12] the target is Estrogen receptor (Homo sapiens) (UniProt P03372). Description: ATG_ERa_TRANS: Attagene TRANS-FACTORIAL HepG2 Assay for human Estrogen Receptor alpha (ERa) (AID 2282970; active means hit-call score of the fitted dose curve at least 0.9, where 1 is the maximum). As to conditions: HepG2 Attagene TRANS ERa GAL4 reporter, mRNA. Summed up:
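Human liver HepG2, transient transfection of multiple GAL4-UAS reporter units; TRANS format (exogenous NR-Gal4 chimera). 24 h dosing. Readout: reporter mRNA, RT-PCR, 6-FAM primer extension, HpaI digest, capillary electrophoresis. Positive direction vs DMSO.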

Assay [13] in a line: ATG_M_19_TRANS: Attagene TRANS-FACTORIAL HepG2 Assay for M19 Transcription Factor (Internal Marker) (AID 2282974; active means hit-call score of the fitted dose curve at least 0.9, where 1 is the maximum). The settings on record: HepG2 Attagene TRANS-FACTORIAL M19 internal marker reporter. A digest of the protocol:
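24 h chemical exposure of transiently transfected HepG2 (MRTU library). RNA → oligo(dT) RT → PCR → 6-FAM labelling → HpaI cut → CE fluorescence. Positive-direction fit vs DMSO baseline; background internal-marker readout.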

Assay [14] is described as follows: ATG_GAL4_TRANS: Attagene TRANS-FACTORIAL HepG2 Assay for GAL4 (Internal Marker) (AID 2282976; active means hit-call score of the fitted dose curve at least 0.9, where 1 is the maximum). The settings on record: HepG2 Attagene TRANS GAL4 internal marker reporter. A digest of the protocol:
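First, HepG2 cells were transfected with reporter units under GAL4-UAS control. Next, they were treated with chemical for 24 h. Finally, RNA was reverse-transcribed, PCR-amplified, FAM-labelled and resolved by capillary electrophoresis, with induction scored against DMSO.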

Assay [15] is described as follows: ATG_PPRE_CIS: Attagene CIS-FACTORIAL HepG2 Assay for human Peroxisome Proliferator-activated Response Element (PPRE) (AID 2282958). As to conditions: HepG2 PPRE cis-element reporter, Attagene transcription factor profiling; actives raise or lower the signal. A digest of the protocol: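 Read-out: fluorescent reporter mRNA fragments resolved by capillary electrophoresis after RT-PCR. HepG2 cells carried transiently transfected PPRE-driven cis reporter constructs and were dosed for 24 h; gain or loss of signal fitted relative to DMSO.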

A short description of assay [16]: ATG_TGFb_CIS: Attagene CIS-FACTORIAL HepG2 Assay for human Transforming Growth Factor (TGF) (AID 2282967). As to conditions: HepG2 Attagene CIS TGFb reporter, mRNA transcription; actives raise or lower the signal. A digest of the protocol:
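Transient MRTU transfection of HepG2 (FuGene 6). Dose 24 h. TriZol RNA, oligo(dT) RT, PCR, 6-FAM primer extension, HpaI cut, CE. Bidirectional fit, DMSO = baseline.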

The target in assay [17] is X-box-binding protein 1 (Homo sapiens) (UniProt P17861). Description: ATG_Xbp1_CIS: Attagene CIS-FACTORIAL HepG2 Assay for human X-box Binding Protein 1 (XBP1) (AID 2282972). As to conditions: HepG2 XBP1 cis-element reporter, Attagene multiplex; actives raise or lower the signal. A digest of the protocol:
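HepG2 cells transiently transfected with cis-regulated multiple reporter transcription units; endogenous transcription factor activity measured 24 hours after chemical dosing. Reporter mRNA quantified by RT-PCR, 6-FAM primer extension, HpaI digestion and capillary electrophoresis; bidirectional fitting versus DMSO.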

The target in assay [18] is Estrogen-related receptor gamma (Homo sapiens) (UniProt P62508). The experiment in a line: ATG_ERRg_TRANS: Attagene TRANS-FACTORIAL HepG2 Assay for human Estrogen-Related Receptor gamma (ERRg) (AID 2282977; active means hit-call score of the fitted dose curve at least 0.9, where 1 is the maximum;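 further: hits increase reporter signal over DMSO so potencies reflect activators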). The settings on record: HepG2 Attagene TRANS reporter, ERRg transactivation. A digest of the protocol: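 Transient HepG2 transfectants, 24 h compound exposure, GAL4-UAS reporter mRNA by RT-PCR/6-FAM labelling/capillary electrophoresis; positive direction vs DMSO.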
Estrogen-related receptor gamma (Homo sapiens), sequence (P62508 whole entry, looked up, the tested form may be a part): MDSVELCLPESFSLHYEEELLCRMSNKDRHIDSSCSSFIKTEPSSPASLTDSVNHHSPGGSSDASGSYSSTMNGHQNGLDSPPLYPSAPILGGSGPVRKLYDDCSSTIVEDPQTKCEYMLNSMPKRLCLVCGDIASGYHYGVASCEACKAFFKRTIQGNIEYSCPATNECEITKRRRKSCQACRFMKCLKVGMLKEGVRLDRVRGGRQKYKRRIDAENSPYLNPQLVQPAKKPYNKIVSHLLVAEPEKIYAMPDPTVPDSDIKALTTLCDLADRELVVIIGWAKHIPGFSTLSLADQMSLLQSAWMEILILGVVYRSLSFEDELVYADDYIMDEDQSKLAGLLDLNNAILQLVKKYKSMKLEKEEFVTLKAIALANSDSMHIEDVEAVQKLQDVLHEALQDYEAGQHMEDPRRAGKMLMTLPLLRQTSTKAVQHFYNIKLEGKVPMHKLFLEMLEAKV

Assay [19] deals with Steroid hormone receptor ERR1 (Homo sapiens) (UniProt P11474). The experiment in a line: ATG_ERRa_TRANS: Attagene TRANS-FACTORIAL HepG2 Assay for human Estrogen-Related Receptor alpha (ERRa) (AID 2282971; active means hit-call score of the fitted dose curve at least 0.9, where 1 is the maximum). The settings on record: HepG2 Attagene TRANS reporter, ERRa transactivation. A digest of the protocol:
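Reporter transcript induction was quantified by RT-PCR and capillary electrophoresis of FAM-labelled, HpaI-cut products after 24 h treatment of HepG2 cells carrying transiently transfected GAL4-UAS reporter units and an exogenous ERRa-Gal4 fusion; activity scored as increase over DMSO.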

Estrogen receptor (Homo sapiens), sequence (P03372 whole entry, looked up, the tested form may be a part): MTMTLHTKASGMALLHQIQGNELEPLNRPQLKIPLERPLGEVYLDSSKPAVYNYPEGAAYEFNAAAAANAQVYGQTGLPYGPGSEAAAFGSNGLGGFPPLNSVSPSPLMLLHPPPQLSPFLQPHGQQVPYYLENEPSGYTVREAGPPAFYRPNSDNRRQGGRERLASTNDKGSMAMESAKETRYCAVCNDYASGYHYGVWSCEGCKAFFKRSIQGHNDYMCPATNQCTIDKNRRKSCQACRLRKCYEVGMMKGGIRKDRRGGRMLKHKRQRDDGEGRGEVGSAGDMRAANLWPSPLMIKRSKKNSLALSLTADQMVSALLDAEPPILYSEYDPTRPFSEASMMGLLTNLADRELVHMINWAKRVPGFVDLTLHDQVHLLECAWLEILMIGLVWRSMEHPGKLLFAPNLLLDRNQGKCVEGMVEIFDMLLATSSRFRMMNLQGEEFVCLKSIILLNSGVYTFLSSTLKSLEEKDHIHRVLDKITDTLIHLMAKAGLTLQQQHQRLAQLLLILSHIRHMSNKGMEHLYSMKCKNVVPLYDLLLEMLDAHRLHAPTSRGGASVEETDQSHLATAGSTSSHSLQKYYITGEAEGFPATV
X-box-binding protein 1 (Homo sapiens), sequence (P17861 whole entry, looked up): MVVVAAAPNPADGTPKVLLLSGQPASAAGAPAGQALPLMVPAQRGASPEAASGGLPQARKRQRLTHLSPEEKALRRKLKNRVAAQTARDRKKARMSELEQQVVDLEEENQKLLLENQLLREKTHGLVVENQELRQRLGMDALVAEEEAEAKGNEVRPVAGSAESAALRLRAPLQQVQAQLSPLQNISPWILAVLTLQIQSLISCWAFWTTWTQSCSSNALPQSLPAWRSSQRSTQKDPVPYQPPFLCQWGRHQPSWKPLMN
Signal transducer and activator of transcription 3 (Homo sapiens), sequence (P40763 whole entry, looked up): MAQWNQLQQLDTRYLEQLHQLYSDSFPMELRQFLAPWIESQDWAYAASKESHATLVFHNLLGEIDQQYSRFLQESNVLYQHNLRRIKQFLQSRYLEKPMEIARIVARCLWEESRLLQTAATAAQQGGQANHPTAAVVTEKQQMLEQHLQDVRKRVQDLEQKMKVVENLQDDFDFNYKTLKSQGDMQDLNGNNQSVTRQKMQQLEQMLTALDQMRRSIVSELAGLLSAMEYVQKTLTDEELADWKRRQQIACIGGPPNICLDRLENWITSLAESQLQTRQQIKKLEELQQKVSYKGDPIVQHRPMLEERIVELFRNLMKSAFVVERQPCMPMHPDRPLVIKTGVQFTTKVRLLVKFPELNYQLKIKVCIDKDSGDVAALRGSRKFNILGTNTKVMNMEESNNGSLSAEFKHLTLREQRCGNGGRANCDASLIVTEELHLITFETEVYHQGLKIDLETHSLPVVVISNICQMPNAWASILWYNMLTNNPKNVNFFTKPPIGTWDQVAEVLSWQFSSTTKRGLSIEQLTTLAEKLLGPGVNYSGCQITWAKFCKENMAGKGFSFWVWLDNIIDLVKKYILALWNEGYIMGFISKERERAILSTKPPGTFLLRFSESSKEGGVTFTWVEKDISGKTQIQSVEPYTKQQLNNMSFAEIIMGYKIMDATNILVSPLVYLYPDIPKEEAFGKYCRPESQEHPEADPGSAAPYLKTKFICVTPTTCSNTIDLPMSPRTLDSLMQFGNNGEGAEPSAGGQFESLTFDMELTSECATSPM
Nuclear receptor subfamily 1 group I member 3 (Homo sapiens), sequence (Q14994 whole entry, looked up, the tested form may be a part): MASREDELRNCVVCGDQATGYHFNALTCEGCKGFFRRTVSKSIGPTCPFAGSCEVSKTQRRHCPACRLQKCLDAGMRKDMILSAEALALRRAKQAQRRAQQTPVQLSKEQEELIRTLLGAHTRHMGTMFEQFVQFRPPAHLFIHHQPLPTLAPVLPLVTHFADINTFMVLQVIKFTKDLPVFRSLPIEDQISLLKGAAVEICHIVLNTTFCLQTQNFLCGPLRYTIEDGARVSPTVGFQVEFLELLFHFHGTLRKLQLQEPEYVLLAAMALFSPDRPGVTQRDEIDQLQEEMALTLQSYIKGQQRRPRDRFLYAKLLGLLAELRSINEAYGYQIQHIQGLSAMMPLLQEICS
Steroid hormone receptor ERR1 (Homo sapiens), sequence (P11474 whole entry, looked up, the tested form may be a part): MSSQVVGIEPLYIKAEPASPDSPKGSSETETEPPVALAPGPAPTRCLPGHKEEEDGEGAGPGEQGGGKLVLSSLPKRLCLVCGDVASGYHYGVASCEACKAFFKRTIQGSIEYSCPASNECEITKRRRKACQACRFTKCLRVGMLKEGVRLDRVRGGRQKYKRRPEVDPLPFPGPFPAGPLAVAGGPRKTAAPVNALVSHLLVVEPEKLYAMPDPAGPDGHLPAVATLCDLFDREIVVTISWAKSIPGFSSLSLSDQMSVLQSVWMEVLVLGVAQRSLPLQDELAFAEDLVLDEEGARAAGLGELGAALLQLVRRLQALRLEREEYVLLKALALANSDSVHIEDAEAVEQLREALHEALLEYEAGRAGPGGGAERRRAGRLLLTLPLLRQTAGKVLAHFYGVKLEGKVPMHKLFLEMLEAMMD

As for `O=C1CCCCCCCCCCC(=O)OCCO1`, the result in [1], in [2], in [3], in assay [4], in [5] and in assay [6] was inactive. The call in assay [7], in assay [8], in assay [9], in [10], in assay [11] and in assay [12] was inactive. The compound was classed as inactive in [13] and in [14].
For the compound `C(=CC=Nc1ccccc1)C=CNc1ccccc1`, the compound was classed as inactive in [1], in assay [15], in assay [2], in assay [3], in assay [4] and in [5]. In addition, the result in assay [6], in [7], in assay [8], in assay [16], in assay [10] and in assay [11] was inactive. The outcome in [12], in [17], in assay [13] and in assay [14] was inactive.
Regarding `C=C(C)C(=O)OCCOc1ccccc1`, the result in [1], in [15], in [2], in assay [3], in assay [4] and in assay [5] was inactive. Further, the compound was called inactive in assay [7], in assay [8], in [9], in [16], in assay [12] and in assay [17]. In addition, the call in assay [14] and in assay [18] was inactive.
As for `O=C(O)CCCCCCCCCC(=O)O`, the compound was classed as inactive in assay [1], in assay [15], in assay [2], in assay [3], in [4] and in assay [5]. Further, the compound was called inactive in assay [6], in assay [7], in [8], in assay [16], in assay [10] and in [19]. Further, the compound was classed as inactive in assay [17], in [14] and in [18]. Besides, the AC50 in assay [12] was 22.7 µM (active).

Broadly, the AC50 is the concentration at which the activity in the assay is half-maximal.
